Screens: PubChem, National Center for Advancing Translational Sciences (NCATS)
Coupling enz: inhibits coupling enzyme system, counter-screen for aldolase hits; coupling enzyme system counterscreen, AmpLite Red fluorescence; activity change, negative = inhibition, % at 58.2 µM, hits read low; 0.67% of 290,000 active; in the data active means activity change below about -30%
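Compounds tested against the coupling enzymes alone at 57.5 uM final; readout was AmpLite Red fluorescence (525/598 nm) after 20 min at RT.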
USP1-UAF1 inh: inhibitors of human USP1/UAF1 deubiquitinase. O94782. recombinant USP1/UAF1, Ub-Rhodamine cleavage fluorescence. 0.23% of 390,000 active. Potency, µM (doses to about 57.1 µM), for inactives: at the highest dose activity change, negative = inhibition, most hits filed as inhibitors; further: potency means the concentration at half of the fitted maximal effect; nearly all actives have a fitted effect of over 60% in size
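Step one: compound is pinned into 1nM USP1/UAF1 in HEPES pH 7.8 buffer with TCEP. Step two: 15 min room-temperature incubation. Step three: Ub-Rho (150nM final) starts cleavage, tracked by fluorescence over six one-minute reads.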
Tau fluor cs: counter-screen for tau fibril formation inhibitors. tau K18 P301L Alexa594 fluorescence, heparin fibrillization. 0.93% of 280,000 active. Potency, µM (top dose mostly 57.7 µM), without a hit: at the top dose activity change, negative = decrease; further: potency means the concentration at half of the fitted maximal effect; nearly all actives have a fitted effect of over 55% in size
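Human K18 P301L tau (15 uM unlabeled plus 0.24 uM Alexa 594-labeled, final) in 100 mM sodium acetate pH 7 was mixed with compound and 20 uM heparin and incubated 6 hr at 37 C.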
Tau FP inhib: blocks human tau fibril formation measured by polarization. P10636. K18 P301L tau heparin fibrillization, Alexa594 FP, 6 h. Potency, µM (series often up to 57.7 µM), inactives show at the highest dose activity, negative = inhibition, actives largely listed as inhibitors. 0.39% of 280,000 active; further: potency means the concentration at half of the fitted maximal effect; nearly all actives have a fitted effect of over 55% in size
Target sequence (P10636 561-689 P618L limits assumed): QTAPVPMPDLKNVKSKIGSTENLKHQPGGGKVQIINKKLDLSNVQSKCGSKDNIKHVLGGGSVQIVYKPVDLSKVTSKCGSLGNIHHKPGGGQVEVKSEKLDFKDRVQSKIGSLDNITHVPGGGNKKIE
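Human tau K18 […] P301L fragment, 15 uM unlabeled plus 0.24 uM Alexa 594-labeled tau (final), with compound and 20 uM heparin in 100 mM sodium acetate pH 7; 6 hr at 37 C, then Alexa 594 FP read.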
Tau fibril ThT: inhibitors of human tau fibril formation, thioflavin T binding; Potency, µM (titrated, usually from 57.4 µM), for inactives: top-dose activity, negative = inhibition, usual class: inhibitors; 2.1% of 270,000 active; P10636; recombinant tau K18 P301L (four-repeat tau fragment), heparin-induced fibrillization, ThT fluorescence; AID 1460; further: potency means the concentration at half of the fitted maximal effect; nearly all actives have a fitted effect of over 55% in size
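Heparin-induced fibrillization of the P301L-mutant K18 repeat-domain fragment of human tau was followed by ThT binding in quantitative high-throughput format.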
Starred values were filed as active, the others as inactive; [ ] = another dose, or the depositor's remark. A selection: hits, their analogues and other compounds. The true share with any hit is near 2.3%. Unless noted, the call rests on the fitted dose curve; in most records, active means well fitted curve in the direction sought with a large enough effect; inconclusive means small, poorly fitted or top-dose-only effect, or another doubt; inactive means no such curve, though single readings can be large; an effect the other way counts as inactive or inconclusive. On the % scale 0 is the no-effect control and ±100 the full control effect.

Results for CC(=O)Nc1cccc(-c2csc(Nc3ccc(Cl)cn3)n2)c1 ?
Coupling enz: -3.5; USP1-UAF1 inh: -17.5%; Tau fluor cs: 12.6µM*[quencher]; Tau FP inhib: -4.7%; Tau fibril ThT: inconclusive

Results for c1ccc2c(c1)c1c3n2CCNC3CCC1 (configuration not stated) ?
Coupling enz: -50.3*; USP1-UAF1 inh: -12.3%; Tau fluor cs: 6.4%; Tau FP inhib: 9.6%; Tau fibril ThT: 0.0%

Results for Cc1c(Cl)cccc1NC(=O)CCOc1ccccc1 ?
USP1-UAF1 inh: -19.9%; Tau fluor cs: -14.8%; Tau FP inhib: -11.7%; Tau fibril ThT: -17.1%

Results for COc1ccc(OC)c(CCNC(=O)Cn2nc(C)c3c(C)n(-c4ccc(C)cc4)nc3c2=O)c1 ?
Coupling enz: 3.4; USP1-UAF1 inh: -25.2%

What do the screens show for `COc1ccc(-c2nc3c(C#N)c[nH]n3c2NC2CCCC2)cc1`?
USP1-UAF1 inh: inconclusive; Tau fluor cs: -2.2%; Tau FP inhib: -0.7%; Tau fibril ThT: 1.4%

Results for CCOc1ccc(N/C=C/C(=O)c2ccc(C)cc2)c([N+](=O)[O-])c1 ?
Coupling enz: 2.8; USP1-UAF1 inh: 3.3%; Tau fluor cs: -20.7%; Tau FP inhib: -3.4%; Tau fibril ThT: 1.12µM*

How did CCN(CC)CCCNC1=C(Cl)C(=O)c2ccccc2C1=O do in these assays?
Coupling enz: -12.8; USP1-UAF1 inh: inconclusive; Tau fluor cs: -25.0%; Tau FP inhib: -8.4%; Tau fibril ThT: inconclusive

Results for Cc1ccc2nc3sc(C(=O)NCCCN(C)c4ccccc4)cc3cc2c1 ?
USP1-UAF1 inh: -3.4%; Tau fluor cs: inconclusive; Tau FP inhib: 4.2%; Tau fibril ThT: inconclusive

Results for CCOC(=O)c1ccc(NC(=O)c2cn(-c3ccccc3)nc2-c2ccc(Br)cc2)cc1 ?
USP1-UAF1 inh: -19.1%; Tau fluor cs: inconclusive; Tau FP inhib: 17.8µM*; Tau fibril ThT: -13.7%

How did O=S(=O)(c1ccc(Cl)cc1)c1nc(-c2ccccc2)oc1N1CCN(c2ccccc2)CC1 do in these assays?
USP1-UAF1 inh: -4.9%; Tau fluor cs: -9.4%; Tau FP inhib: 2.0%; Tau fibril ThT: -0.9%

What do the screens show for `CC(=O)Nc1cccc(N=NN2CCOCC2)c1`?
Coupling enz: 1.3; USP1-UAF1 inh: -0.8%; Tau fluor cs: -15.3%; Tau FP inhib: inconclusive; Tau fibril ThT: inconclusive

How did CCCCC/C=C\C/C=C\CCCCCCCCCC(=O)NCCCC(=O)O do in these assays?
Coupling enz: 2.7; Tau fluor cs: -4.8%; Tau FP inhib: -2.1%; Tau fibril ThT: 0.0%

How did COc1ccc(N)cc1-n1c(C)ccc1C do in these assays?
Coupling enz: -26.6; USP1-UAF1 inh: inconclusive; Tau fluor cs: inconclusive; Tau FP inhib: inconclusive; Tau fibril ThT: 3.16µM*

What do the screens show for `COc1ccc(NC(=O)CN(Cc2ccccc2)S(=O)(=O)c2ccc(C)cc2)cc1Cl`?
USP1-UAF1 inh: -25.5%; Tau fluor cs: -26.1%; Tau FP inhib: inconclusive; Tau fibril ThT: -0.7%

What do the screens show for `Cc1n[nH]c(=S)n(NC(=O)CC(=O)Nn2c(=S)[nH]nc(C)c2=O)c1=O`?
Coupling enz: -43.4*; USP1-UAF1 inh: -9.7%; Tau fluor cs: 4.8%; Tau FP inhib: 2.7%; Tau fibril ThT: 1.9%

How did CCCC(c1nnnn1CCOC)N(Cc1cc2cc(C)c(C)cc2[nH]c1=O)CC1CCCO1 (configuration not stated) do in these assays?
Coupling enz: -41.4*; USP1-UAF1 inh: -5.0%; Tau fluor cs: -1.3%; Tau FP inhib: 0.5%; Tau fibril ThT: -7.2%

What do the screens show for `COc1ccc(N2C(=O)C(Cl)=C(Oc3cccc(OC)c3)C2=O)cc1`?
Coupling enz: 1.3; USP1-UAF1 inh: -12.9%; Tau fluor cs: -18.6%; Tau FP inhib: 22.4µM*; Tau fibril ThT: 14.1µM*

What do the screens show for `CNC(=O)Oc1ccc2c(c1)[C@]1(C)CCN(C)C1N2C` (some centres not stated)?
USP1-UAF1 inh: -9.1%

How did Cc1ccc(C)c(S(=O)(=O)/N=C2\C=C(NS(=O)(=O)c3ccccc3)C(=O)c3ccccc32)c1 do in these assays?
Coupling enz: -50.2*; USP1-UAF1 inh: 15.8µM*
